Inconclusive results are not listed. Active and inactive are the calls of the source. How the source made its calls, unless noted: active means hit-call score of the fitted dose curve at least 0.9, where 1 is the maximum; inconclusive means response in the unintended direction; inactive means score below 0.9.
Columns and labels:
[1] = read-out: sulfotransferase (SULT2A), SULT2A1 (gene 6822); assay: CLD_SULT2A_6hr: CellzDirect (CLD) Gene Expression Assay for sulfotransferase (SULT2A) at 6 hours (AID 2283669);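 further: hits raise transcript level above the DMSO vehicle baseline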
Procedure, shortened: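 Primary human hepatocytes from two donor preparations were dosed daily with chemicals or 0.2% DMSO and harvested at 6 h. Transcript induction read by qNPA chemiluminescence, fitted for gain of signal relative to DMSO; morphology-based cytotoxicity annotated.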

[2] = CLD_ACTIN_24hr: CellzDirect (CLD) Gene Expression Assay for Baseline Control (Actin) at 24 hours (AID 2283670)
Procedure, shortened: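 Primary human hepatocytes dosed over multiple concentrations with 0.2% DMSO vehicle; actin mRNA measured at 24 h by qNPA chemiluminescence. Background control endpoint, fitted as gain of signal versus DMSO.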

[3] = read-out: glucuronosyltransferase (UGT1A1), UGT1A1 (gene 54658); assay: CLD_UGT1A1_6hr: CellzDirect (CLD) Gene Expression Assay for glucuronosyltransferase (UGT1A1) at 6 hours (AID 2283672)
Procedure, shortened: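 Primary human hepatocytes from two donor preparations, dosed with fresh solutions in 0.2% DMSO, harvested at 6 h. UGT1A1 mRNA measured by qNPA chemiluminescence; induction fitted upward versus DMSO.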

[4] = read-out: xenobiotic metabolism (CYP1A1), CYP1A1 (gene 1543); assay: CLD_CYP1A1_24hr: CellzDirect (CLD) Gene Expression Assay for xenobiotic metabolism (CYP1A1) at 24 hours (AID 2283673);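 further: CYP1A1 mRNA level by quantitative nuclease protection with chemiluminescence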
Procedure, shortened: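 Primary human hepatocytes dosed daily with fresh solutions in 0.2% DMSO vehicle. mRNA measured at 24 h by quantitative nuclease protection assay with chemiluminescence; gain-of-signal fit versus DMSO, with morphology-based cytotoxicity flags.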

[5] = CLD_ACTIN_6hr: CellzDirect (CLD) Gene Expression Assay for Baseline Control (Actin) at 6 hours (AID 2283676);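 further: active means increased actin mRNA relative to DMSO vehicle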
Procedure, shortened: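 Primary human hepatocytes dosed with fresh chemical solutions (vehicle 0.2% DMSO), harvested at 6 h. Actin mRNA quantified by quantitative nuclease protection assay with chemiluminescent read-out, as background control relative to DMSO.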

[6] = read-out: Cytochrome P450 3A4 (Homo sapiens) (UniProt P08684); assay: CLD_CYP3A4_6hr: CellzDirect (CLD) Gene Expression Assay for xenobiotic metabolism (CYP3A4) at 6 hours (AID 2283680)
Procedure, shortened: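 Primary human hepatocytes (two donor preparations) dosed; CYP3A4 mRNA harvested at 6 h and quantified by qNPA chemiluminescence. Gain of signal fitted against 0.2% DMSO vehicle; cytotoxicity flagged by phase-contrast morphology.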

[7] = read-out: HMG-CoA synthase (HMGCS2), HMGCS2 (gene 3158); assay: CLD_HMGCS2_6hr: CellzDirect (CLD) Gene Expression Assay for HMG-CoA synthase (HMGCS2) at 6 hours (AID 2283682);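 further: actives raise HMGCS2 transcript above the 0.2% DMSO vehicle baseline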
Procedure, shortened: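 Primary human hepatocytes dosed daily with fresh chemical, 0.2% DMSO vehicle; HMGCS2 mRNA measured at 6 h by qNPA chemiluminescence. Gain of signal fitted against DMSO; cytotoxicity flagged from phase-contrast morphology.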

[8] = read-out: xenobiotic metabolism (CYP1A2), CYP1A2 (gene 1544); assay: CLD_CYP1A2_24hr: CellzDirect (CLD) Gene Expression Assay for xenobiotic metabolism (CYP1A2) at 24 hours (AID 2283683)
Procedure, shortened: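 Primary human hepatocytes from two donor preparations dosed daily with multiple concentrations of chemical, 0.2% DMSO vehicle. CYP1A2 mRNA at 24 h quantified by qNPA chemiluminescence; gain of signal analyzed relative to DMSO. Cytotoxicity flagged by phase-contrast morphology.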

[9] = read-out: Broad substrate specificity ATP-binding cassette transporter ABCG2 (Homo sapiens) (UniProt Q9UNQ0); assay: CLD_ABCG2_24hr: CellzDirect (CLD) Gene Expression Assay for ABC Transporter (ABCG2) at 24 hours (AID 2283685)
Procedure, shortened: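 Primary human hepatocytes were dosed daily with ToxCast chemicals at multiple concentrations (vehicle 0.2% DMSO). ABCG2 mRNA was measured at 24 h by qNPA chemiluminescence; induction was scored as gain of signal versus DMSO.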

[10] = read-out: Cytochrome P450 2B6 (Homo sapiens) (UniProt P20813); assay: CLD_CYP2B6_24hr: CellzDirect (CLD) Gene Expression Assay for xenobiotic metabolism (CYP2B6) at 24 hours (AID 2283686)
Procedure, shortened: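 Primary human hepatocytes dosed daily for two days with fresh solutions, harvested at 24 hours; mRNA induction quantified by qNPA chemiluminescence, gain of signal vs 0.2% DMSO vehicle. Cytotoxicity annotated from phase-contrast morphology.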

[11] = read-out: Cytochrome P450 2B6 (Homo sapiens) (UniProt P20813); assay: CLD_CYP2B6_6hr: CellzDirect (CLD) Gene Expression Assay for xenobiotic metabolism (CYP2B6) at 6 hours (AID 2283677);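 further: actives raise CYP2B6 transcript above DMSO baseline so AC50 marks an inducer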
Procedure, shortened: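 Primary human hepatocytes dosed with chemicals at multiple concentrations, vehicle 0.2% DMSO; CYP2B6 mRNA induction measured 6 h after dosing by quantitative nuclease protection assay with chemiluminescence, gain of signal fitted relative to DMSO.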

[12] = read-out: Cytochrome P450 2C9 (Homo sapiens) (UniProt P11712); assay: CLD_CYP2C9_24hr: CellzDirect (CLD) Gene Expression Assay for xenobiotic metabolism (CYP2C9) at 24 hours (AID 2283688)
Procedure, shortened: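 Primary human hepatocytes from two donor preparations, dosed daily for two days at multiple concentrations; vehicle 0.2% DMSO. CYP2C9 mRNA induction at 24 h measured by qNPA chemiluminescence relative to DMSO; cytotoxicity annotated from morphology.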

[13] = read-out: Cytochrome P450 2C19 (Homo sapiens) (UniProt P33261); assay: CLD_CYP2C19_6hr: CellzDirect (CLD) Gene Expression Assay for xenobiotic metabolism (CYP2C19) at 6 hours (AID 2283678)
Procedure, shortened: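 Primary human hepatocytes from two donor preparations were dosed daily, with 0.2% DMSO as vehicle, and harvested 6 h after dosing. CYP2C19 mRNA induction was measured by qNPA chemiluminescence and fitted as gain of signal against DMSO.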

[14] = read-out: ABC Transporter (ABCB11), ABCB11 (gene 8647); assay: CLD_ABCB11_24hr: CellzDirect (CLD) Gene Expression Assay for ABC Transporter (ABCB11) at 24 hours (AID 2283674; active means hit-call score of the fitted dose curve at least 0.9, where 1 is the maximum; inactive means score below 0.9)
Procedure, shortened: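 Primary human hepatocytes were dosed daily for two days, with 0.2% DMSO vehicle. ABCB11 mRNA induction was measured at 24 hours by quantitative nuclease protection assay with chemiluminescence. Gain of signal was fitted relative to DMSO.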

[15] = CCTE_Padilla_ZF_144hpf_TERATOSCORE: (Legacy) CCTE's 144 Hour Post-fertilization zebrafish Assay Teratoscore, Padilla Lab (AID 2283679; active means hit-call score of the fitted dose curve at least 0.9, where 1 is the maximum; inactive means score below 0.9;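 on AC50: zebrafish embryos with chorions exposed by immersion from 6-8 hpf to 5 dpf with daily renewal; teratogenicity score from eye scoring of death hatching and malformations at 144 hpf; higher score means more developmental defects relative to DMSO baseline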)
Procedure, shortened: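 Larvae scored by eye at 144 hpf for death, hatching and malformations after a day in clean Hanks'. Before that, daily-renewed exposure at 80 uM (0.4% DMSO, 26C) from roughly 6-8 hpf through 5 dpf, 4 embryos per chemical.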

[16] = read-out: ABC Transporter (ABCB1), ABCB1 (gene 5243); assay: CLD_ABCB1_24hr: CellzDirect (CLD) Gene Expression Assay for ABC Transporter (ABCB1) at 24 hours (AID 2283684)
Procedure, shortened: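 Primary human hepatocytes, two donor preparations, dosed daily with fresh solutions; vehicle 0.2% DMSO; harvested at 24 h. ABCB1 mRNA measured by quantitative nuclease protection assay (chemiluminescence); morphology-based cytotoxicity annotated.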

[17] = read-out: Cytochrome P450 (CYP24A1_1), CYP24A1 (gene 1591); assay: LTEA_HepaRG_CYP24A1_1: Life Technologies and Expression Analysis (LTEA) Assay for Cytochrome P450 (CYP24A1_1) using HepaRG (AID 2283671; active means hit-call score of the fitted dose curve at least 0.9, where 1 is the maximum; inactive means score below 0.9); settings: mRNA level, 48 h; actives raise or lower the signal
Procedure, shortened: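 In this test, gene induction or suppression of CYP24A1 in human HepaRG liver cells is measured by qRT-PCR after 48 h chemical treatment (eight concentrations, maximum 100 uM). Values are fitted bidirectionally relative to DMSO.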

Measured: AC50

Sequence of Cytochrome P450 2C19 (Homo sapiens) (P33261 whole entry, looked up): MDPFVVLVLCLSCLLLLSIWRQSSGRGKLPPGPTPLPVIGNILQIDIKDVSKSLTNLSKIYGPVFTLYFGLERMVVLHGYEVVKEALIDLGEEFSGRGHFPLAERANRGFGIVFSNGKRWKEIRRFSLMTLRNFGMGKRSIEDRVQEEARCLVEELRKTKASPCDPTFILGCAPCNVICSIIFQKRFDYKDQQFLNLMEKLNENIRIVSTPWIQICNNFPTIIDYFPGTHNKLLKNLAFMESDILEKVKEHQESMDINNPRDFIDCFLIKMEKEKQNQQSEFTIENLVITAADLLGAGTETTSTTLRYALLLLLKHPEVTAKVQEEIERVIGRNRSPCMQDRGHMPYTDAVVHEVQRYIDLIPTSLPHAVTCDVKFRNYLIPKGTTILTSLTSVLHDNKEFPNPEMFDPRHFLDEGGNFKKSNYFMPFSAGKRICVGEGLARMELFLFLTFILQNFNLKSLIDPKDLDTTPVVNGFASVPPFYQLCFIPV
Sequence of Broad substrate specificity ATP-binding cassette transporter ABCG2 (Homo sapiens) (Q9UNQ0 whole entry, looked up): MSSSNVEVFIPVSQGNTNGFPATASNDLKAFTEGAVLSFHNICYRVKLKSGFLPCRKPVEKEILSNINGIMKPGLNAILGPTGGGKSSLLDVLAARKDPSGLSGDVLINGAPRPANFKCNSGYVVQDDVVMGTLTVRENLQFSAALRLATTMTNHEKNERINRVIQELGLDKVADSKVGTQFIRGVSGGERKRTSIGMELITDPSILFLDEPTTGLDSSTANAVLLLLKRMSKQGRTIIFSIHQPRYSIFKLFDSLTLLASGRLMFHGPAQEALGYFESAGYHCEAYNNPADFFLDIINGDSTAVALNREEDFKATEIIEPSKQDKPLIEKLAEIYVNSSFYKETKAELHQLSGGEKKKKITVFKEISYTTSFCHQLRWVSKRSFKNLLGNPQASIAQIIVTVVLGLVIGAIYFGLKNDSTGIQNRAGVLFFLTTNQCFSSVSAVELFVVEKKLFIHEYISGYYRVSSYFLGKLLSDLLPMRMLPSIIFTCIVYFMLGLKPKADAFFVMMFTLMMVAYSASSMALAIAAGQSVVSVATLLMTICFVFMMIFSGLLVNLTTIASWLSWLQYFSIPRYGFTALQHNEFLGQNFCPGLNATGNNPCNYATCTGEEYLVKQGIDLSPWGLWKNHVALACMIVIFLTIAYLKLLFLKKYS
Sequence of Cytochrome P450 3A4 (Homo sapiens) (P08684 whole entry, looked up): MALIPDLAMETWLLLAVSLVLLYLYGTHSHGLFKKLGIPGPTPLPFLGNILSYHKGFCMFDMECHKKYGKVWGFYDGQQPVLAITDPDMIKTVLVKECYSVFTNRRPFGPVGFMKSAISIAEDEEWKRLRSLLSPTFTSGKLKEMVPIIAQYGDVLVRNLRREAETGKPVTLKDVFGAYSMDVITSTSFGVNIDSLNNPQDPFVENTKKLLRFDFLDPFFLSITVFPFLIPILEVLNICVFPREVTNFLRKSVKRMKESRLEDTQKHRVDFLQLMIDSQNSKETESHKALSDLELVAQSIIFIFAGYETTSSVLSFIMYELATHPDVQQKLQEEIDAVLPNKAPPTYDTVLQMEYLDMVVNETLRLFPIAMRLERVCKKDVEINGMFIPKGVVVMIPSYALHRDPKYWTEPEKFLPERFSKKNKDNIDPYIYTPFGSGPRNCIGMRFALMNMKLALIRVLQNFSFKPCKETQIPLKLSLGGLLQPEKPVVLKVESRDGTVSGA

COc1ccc(-c2ccccc2)cc1NNC(=O)OC(C)C
active: [4] 14.1 µM | [8] 0.255 µM | [10] 4.09 µM
inactive: [1] | [2] | [3] | [5] | [6] | [7] | [9]

Cc1c(COC(=O)[C@@H]2[C@H](/C=C(\Cl)C(F)(F)F)C2(C)C)cccc1-c1ccccc1
inactive: [2] | [3] | [9] | [12]
active: [4] 31.6 µM | [11] 4.27 µM | [6] 3.44 µM | [8] 32.2 µM | [10] 4.37 µM

COC(=O)NC(=S)Nc1ccccc1NC(=S)NC(=O)OC
inactive: [1] | [3] | [13] | [6] | [7] | [9]
active: [4] 15.1 µM | [8] 12.2 µM | [10] 7.45 µM

C=C(C)CN(CC)c1c([N+](=O)[O-])cc(C(F)(F)F)cc1[N+](=O)[O-]
active: [4] 20 µM
not listed: [2] | [6] | [11] | [12] | [16] | [17]
inactive: all other assays above

Cc1cc(C)nc(Nc2ccccc2)n1
inactive: [1] | [3] | [6]
active: [4] 7.59 µM | [8] 5.77 µM | [10] 1.9 µM

CCSC(=O)N1CCCCCC1
inactive: [1] | [2] | [3] | [4] | [5] | [6] | [7] | [8]
active: [10] 0.302 µM

Nc1cnn(-c2ccccc2)c(=O)c1Cl
active: [8] 5.8 µM
inactive: [1] | [3] | [4] | [15] | [7] | [9] | [10]

Cn1c(-c2ccccc2)cc(-c2ccccc2)[n+]1C
inactive: [1] | [2] | [5] | [7] | [9]
active: [4] 0.158 µM | [8] 0.141 µM

Cc1cnc(C2=NC(C)(C(C)C)C(=O)N2)c(C(=O)O)c1 (stereo not given)
not listed: [4] | [11] | [12] | [13] | [15] | [17]
inactive: all other assays above

CC(C)(C)C(=O)C(Oc1ccc(Cl)cc1)n1cncn1 (stereo not given)
active: [4] 9.03 µM | [11] 3.95 µM | [15] 17.4 µM | [6] 0.434 µM | [8] 9.31 µM | [10] 4.5 µM
inactive: [1] | [3] | [13] | [16] | [9]

O=C1C2CC=CCC2C(=O)N1SC(Cl)(Cl)Cl (stereo not given)
active: [15] 1.96 µM
inactive: [2] | [4] | [5] | [8] | [9]

CNC(=O)Oc1cccc2ccccc12
inactive: [1] | [3] | [5] | [9]
active: [4] 8.24 µM | [8] 2.83 µM | [10] 7.28 µM

CCOP(=S)(OCC)Oc1nc(Cl)n(C(C)C)n1
inactive: [1] | [17] | [3] | [9] | [12]
active: [4] 2.18 µM | [15] 57.2 µM | [6] 0.466 µM | [8] 0.975 µM | [10] 0.383 µM

CC(C)=CC1C(C(=O)OCc2coc(Cc3ccccc3)c2)C1(C)C (stereo not given)
inactive: [3] | [4] | [13] | [6] | [8] | [9]
active: [11] 7.48 µM | [10] 5.63 µM

CNC(=O)N(C)c1nnc(C(C)(C)C)s1
inactive: [4] | [5] | [13] | [6] | [8] | [10]

CCNP(=S)(OC)O/C(C)=C/C(=O)OC(C)C (stereo not given)
active: [4] 3.93 µM | [15] 40.6 µM | [6] 1.9 µM | [8] 4.58 µM | [10] 0.981 µM
inactive: [1] | [3] | [5] | [7]

CC(C)Nc1nc(Cl)nc(NC(C)C)n1
inactive: [3] | [5] | [16] | [12]
active: [4] 11.4 µM | [6] 20 µM | [8] 7.72 µM | [10] 3.26 µM

From PubChem BioAssay (EPA / NIEHS)
